Reference: PubChem BioAssay (NCI)
Compounds without any hit were thinned out: in the full panel of roughly 83,000, 20% have a hit.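 Single-dose data. Exposure time 48 hours. Values below 10 considered active.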 Unmarked numbers belong to inactive results. Activity calls are given as the source filed them.

Assays:
Test in all cases: NCI-60 one-dose screen, 48 h (100 = growth as untreated, 0 = no growth, -100 = all killed)
Conditions in all cases: 10 µM unless noted
SK-MEL-2 melanoma = test system: SK-MEL-2 melanoma
EKVX NSCLC = test system: EKVX NSCLC
SN12C renal = test system: SN12C renal
UO-31 renal = test system: UO-31 renal
ACHN renal = test system: ACHN renal
CAKI-1 renal = test system: CAKI-1 renal
CCRF-CEM leukemia = test system: CCRF-CEM leukemia
MOLT-4 leukemia = test system: MOLT-4 leukemia
SR leukemia = test system: SR leukemia
RPMI-8226 leukemia = test system: RPMI-8226 leukemia
OVCAR-8 ovarian = test system: OVCAR-8 ovarian
OVCAR-5 ovarian = test system: OVCAR-5 ovarian
OVCAR-4 ovarian = test system: OVCAR-4 ovarian
SK-OV-3 ovarian = test system: SK-OV-3 ovarian
IGROV1 ovarian = test system: IGROV1 ovarian
OVCAR-3 ovarian = test system: OVCAR-3 ovarian
HS 578T breast = test system: HS 578T breast
NCI/ADR-RES ovarian = test system: NCI/ADR-RES ovarian
A498 renal = test system: A498 renal
TK-10 renal = test system: TK-10 renal

## Nc1n[nH]c2cc(F)c([C@@H]3Nc4ccc5[nH]ncc5c4[C@H]4C5CCC(C5)[C@@H]34)cc12 (stereo partly drawn)
SK-MEL-2 melanoma
  growth: 26.2%
EKVX NSCLC
  growth: 47.2%
SN12C renal
  growth: 33.5%
UO-31 renal
  growth: 38.6%
ACHN renal
  growth: 21.1%
CAKI-1 renal
  growth: 9.87% (active)
CCRF-CEM leukemia
  growth: 16.6%
MOLT-4 leukemia
  growth: 16.1%
SR leukemia
  growth: 9.53% (active)
RPMI-8226 leukemia
  growth: 32.1%
OVCAR-8 ovarian
  growth: 19.5%
OVCAR-5 ovarian
  growth: 30.1%
OVCAR-4 ovarian
  growth: 32.1%
SK-OV-3 ovarian
  growth: 20.6%
IGROV1 ovarian
  growth: 15%
OVCAR-3 ovarian
  growth: 12.9%
HS 578T breast
  growth: -4.82% (active)
NCI/ADR-RES ovarian
  growth: -26.9% (active)

## CCCOc1cc2ccccc2cc1C(=O)Nc1nc(N)c2c(ccc3nccc32)[nH]1
SK-MEL-2 melanoma
  growth: -49.6% (active)
EKVX NSCLC
  growth: -73.7% (active)
SN12C renal
  growth: -63.6% (active)
UO-31 renal
  growth: -65% (active)
ACHN renal
  growth: -80.9% (active)
CAKI-1 renal
  growth: -46.7% (active)
A498 renal
  growth: -87.6% (active)
CCRF-CEM leukemia
  growth: -13% (active)
MOLT-4 leukemia
  growth: -40.9% (active)
SR leukemia
  growth: -16.2% (active)
RPMI-8226 leukemia
  growth: -40.5% (active)
OVCAR-8 ovarian
  growth: -49% (active)
OVCAR-5 ovarian
  growth: -67.7% (active)
OVCAR-4 ovarian
  growth: -50.9% (active)
SK-OV-3 ovarian
  growth: -77.2% (active)
IGROV1 ovarian
  growth: -47% (active)
OVCAR-3 ovarian
  growth: -60.5% (active)
HS 578T breast
  growth: -56.1% (active)
NCI/ADR-RES ovarian
  growth: -8.57% (active)

## Cc1ccc2c(C(C[N+](=O)[O-])c3ccco3)c(-c3ccccc3)[nH]c2c1 (stereo not drawn)
SK-MEL-2 melanoma
  growth: 9.58% (active)
EKVX NSCLC
  growth: 39.8%
SN12C renal
  growth: 39.1%
UO-31 renal
  growth: 38.9%
ACHN renal
  growth: 30.6%
CAKI-1 renal
  growth: 23.8%
A498 renal
  growth: 12.3%
CCRF-CEM leukemia
  growth: 14.4%
MOLT-4 leukemia
  growth: 21%
SR leukemia
  growth: 24%
RPMI-8226 leukemia
  growth: 27.4%
OVCAR-8 ovarian
  growth: 48.1%
OVCAR-5 ovarian
  growth: 54.9%
OVCAR-4 ovarian
  growth: 64.2%
SK-OV-3 ovarian
  growth: 21.7%
IGROV1 ovarian
  growth: 29%
OVCAR-3 ovarian
  growth: 14.2%
HS 578T breast
  growth: 16.2%
NCI/ADR-RES ovarian
  growth: 7.41% (active)

## O=C(Cc1ccc(/C=C/C(=O)c2ncc[nH]2)cc1)Nc1ccccc1
SK-MEL-2 melanoma
  growth: 82.8%
EKVX NSCLC
  growth: 64.6%
SN12C renal
  growth: 21.8%
UO-31 renal
  growth: 31.3%
ACHN renal
  growth: 76%
A498 renal
  growth: 83.5%
CCRF-CEM leukemia
  growth: 3.9% (active)
MOLT-4 leukemia
  growth: 29.1%
SR leukemia
  growth: 1.14% (active)
RPMI-8226 leukemia
  growth: -0.0972% (active)
OVCAR-8 ovarian
  growth: 22.1%
OVCAR-5 ovarian
  growth: 78.5%
OVCAR-4 ovarian
  growth: 68.2%
SK-OV-3 ovarian
  growth: 75.9%
IGROV1 ovarian
  growth: 63.5%
OVCAR-3 ovarian
  growth: 17.7%
HS 578T breast
  growth: 80.7%
NCI/ADR-RES ovarian
  growth: 31.1%

## COc1cc(-c2nc(C(=O)NCC(=O)NO)nn2-c2ccc(Cl)cc2)cc(OC)c1OC
SK-MEL-2 melanoma
  growth: 95.4%
EKVX NSCLC
  growth: 103%
UO-31 renal
  growth: 83.5%
TK-10 renal
  growth: 96.9%
ACHN renal
  growth: 98.9%
CAKI-1 renal
  growth: 89.3%
A498 renal
  growth: 110%
CCRF-CEM leukemia
  growth: 107%
MOLT-4 leukemia
  growth: 97.4%
SR leukemia
  growth: 84.8%
RPMI-8226 leukemia
  growth: 105%
OVCAR-8 ovarian
  growth: 98.5%
OVCAR-5 ovarian
  growth: 93.3%
OVCAR-4 ovarian
  growth: 105%
SK-OV-3 ovarian
  growth: 93.3%
IGROV1 ovarian
  growth: 112%
OVCAR-3 ovarian
  growth: 103%
HS 578T breast
  growth: 85.6%
NCI/ADR-RES ovarian
  growth: 106%

## COc1cc2c(cc1O)CC[C@@H]1[C@@H]2CC[C@]2(C)[C@@H](OCCN(C)C)CC[C@@H]12
SK-MEL-2 melanoma
  growth: 25.8%
EKVX NSCLC
  growth: 65.2%
UO-31 renal
  growth: 72.3%
TK-10 renal
  growth: 85.1%
ACHN renal
  growth: 57.9%
CAKI-1 renal
  growth: 75.3%
A498 renal
  growth: 40.3%
CCRF-CEM leukemia
  growth: 10.3%
MOLT-4 leukemia
  growth: 33.9%
SR leukemia
  growth: -11.6% (active)
RPMI-8226 leukemia
  growth: 5.96% (active)
OVCAR-8 ovarian
  growth: 65.6%
OVCAR-5 ovarian
  growth: 78.8%
OVCAR-4 ovarian
  growth: 47%
SK-OV-3 ovarian
  growth: 63%
IGROV1 ovarian
  growth: 73.4%
OVCAR-3 ovarian
  growth: 12.5%
HS 578T breast
  growth: 27%
NCI/ADR-RES ovarian
  growth: 17.9%

## C#Cc1cccc(NC(=O)c2ccccc2NC(=O)CCl)c1
SK-MEL-2 melanoma
  growth: 90.2% [8.25 µM]
EKVX NSCLC
  growth: 94.1% [8.25 µM]
SN12C renal
  growth: 64.6% [8.25 µM]
UO-31 renal
  growth: 86.9% [8.25 µM]
ACHN renal
  growth: 92% [8.25 µM]
CAKI-1 renal
  growth: 87.9% [8.25 µM]
A498 renal
  growth: 107% [8.25 µM]
CCRF-CEM leukemia
  growth: 50.4% [8.25 µM]
SR leukemia
  growth: 62.1% [8.25 µM]
OVCAR-8 ovarian
  growth: 60.6% [8.25 µM]
OVCAR-5 ovarian
  growth: 118% [8.25 µM]
OVCAR-4 ovarian
  growth: 82.3% [8.25 µM]
SK-OV-3 ovarian
  growth: 95.2% [8.25 µM]
IGROV1 ovarian
  growth: -26.1% [8.25 µM] (active)
OVCAR-3 ovarian
  growth: 90.6% [8.25 µM]
HS 578T breast
  growth: 69.3% [8.25 µM]
NCI/ADR-RES ovarian
  growth: 81.1% [8.25 µM]

## NC(=NC1C2CC3CC(C2)CC1C3)Nc1ccc(I)cc1 (stereo not drawn)
SK-MEL-2 melanoma
  growth: 50.3%
EKVX NSCLC
  growth: 32.2%
UO-31 renal
  growth: 18.6%
TK-10 renal
  growth: 43.5%
ACHN renal
  growth: 7.41% (active)
CAKI-1 renal
  growth: 18%
A498 renal
  growth: -12.5% (active)
CCRF-CEM leukemia
  growth: 8.16% (active)
MOLT-4 leukemia
  growth: 5.63% (active)
SR leukemia
  growth: -10.1% (active)
RPMI-8226 leukemia
  growth: 20.6%
OVCAR-8 ovarian
  growth: 70.1%
OVCAR-5 ovarian
  growth: 38.9%
OVCAR-4 ovarian
  growth: 20.2%
SK-OV-3 ovarian
  growth: 77.6%
IGROV1 ovarian
  growth: 4.42% (active)
OVCAR-3 ovarian
  growth: 53.9%
HS 578T breast
  growth: 33%
NCI/ADR-RES ovarian
  growth: 49.5%
